Experimental data published in paper PMC7862700, “An all-to-all approach to the identification of sequence-specific readers for epigenetic DNA modifications on cytosine”.

What was measured:
Assay in all cases: DAPPL (digital affinity profiling via proximity ligation, sequencing); 10 mM Tris-HCl pH 7.5, 50 mM NaCl, 1 mM DTT, 4% glycerol, room temperature, 30 min; GST-TFs on glutathione beads, 16-mer random dsDNA library, 0.1% formaldehyde crosslink after washing; high values mean tight binding
[1] = molecular target: T1, FLI1 (Homo sapiens, UniProt Q01543 1-452); details: protein: recombinant; tags: N-terminal GST; dsDNA, one strand shown
T1 sequence: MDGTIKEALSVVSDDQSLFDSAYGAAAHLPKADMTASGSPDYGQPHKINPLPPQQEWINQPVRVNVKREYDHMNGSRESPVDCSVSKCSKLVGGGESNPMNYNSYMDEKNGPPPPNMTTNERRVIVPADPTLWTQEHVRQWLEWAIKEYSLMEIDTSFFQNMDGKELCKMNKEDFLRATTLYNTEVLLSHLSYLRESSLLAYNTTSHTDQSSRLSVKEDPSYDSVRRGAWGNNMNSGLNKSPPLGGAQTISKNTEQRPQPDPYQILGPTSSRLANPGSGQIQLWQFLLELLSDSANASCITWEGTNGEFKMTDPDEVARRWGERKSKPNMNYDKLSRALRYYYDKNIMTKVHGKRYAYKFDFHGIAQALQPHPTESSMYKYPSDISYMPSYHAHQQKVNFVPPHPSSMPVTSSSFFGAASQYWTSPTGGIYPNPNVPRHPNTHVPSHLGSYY
Summary of the method: (§1)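 Human transcription factors were made in yeast as GST fusions, captured on glutathione beads and barcoded with DNA. With a tag-only sample included, the pool was incubated with 200 nmole of a random double-stranded 16-mer DNA library in Tris/NaCl/DTT/glycerol buffer at room temperature for 30 min, then crosslinked with 0.1% formaldehyde after washing, ligated by proximity, amplified and sequenced. For binding signal, each hexamer's read frequency for a factor is divided by its frequency for the tag-only sample.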

[2] = molecular target: T2, GABPA (Homo sapiens, UniProt Q06546 1-454); details: protein: recombinant; tags: N-terminal GST; dsDNA, one strand shown
T2 sequence: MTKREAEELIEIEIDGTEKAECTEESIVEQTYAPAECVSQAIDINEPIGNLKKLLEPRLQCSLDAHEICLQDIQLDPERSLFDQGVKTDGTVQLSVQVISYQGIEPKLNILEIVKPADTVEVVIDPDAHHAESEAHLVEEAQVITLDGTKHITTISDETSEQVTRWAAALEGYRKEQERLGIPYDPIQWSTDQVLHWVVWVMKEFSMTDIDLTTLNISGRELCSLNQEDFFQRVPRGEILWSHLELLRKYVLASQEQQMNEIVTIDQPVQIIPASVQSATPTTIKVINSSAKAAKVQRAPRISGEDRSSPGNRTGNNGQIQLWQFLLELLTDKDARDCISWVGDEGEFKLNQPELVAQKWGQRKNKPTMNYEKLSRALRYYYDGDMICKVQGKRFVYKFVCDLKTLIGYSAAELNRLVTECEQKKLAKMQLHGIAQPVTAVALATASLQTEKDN
Summary of the method: as §1

[3] = molecular target: T3, ERG (Homo sapiens, UniProt P11308 1-479); details: protein: recombinant; tags: N-terminal GST; dsDNA, one strand shown
T3 sequence: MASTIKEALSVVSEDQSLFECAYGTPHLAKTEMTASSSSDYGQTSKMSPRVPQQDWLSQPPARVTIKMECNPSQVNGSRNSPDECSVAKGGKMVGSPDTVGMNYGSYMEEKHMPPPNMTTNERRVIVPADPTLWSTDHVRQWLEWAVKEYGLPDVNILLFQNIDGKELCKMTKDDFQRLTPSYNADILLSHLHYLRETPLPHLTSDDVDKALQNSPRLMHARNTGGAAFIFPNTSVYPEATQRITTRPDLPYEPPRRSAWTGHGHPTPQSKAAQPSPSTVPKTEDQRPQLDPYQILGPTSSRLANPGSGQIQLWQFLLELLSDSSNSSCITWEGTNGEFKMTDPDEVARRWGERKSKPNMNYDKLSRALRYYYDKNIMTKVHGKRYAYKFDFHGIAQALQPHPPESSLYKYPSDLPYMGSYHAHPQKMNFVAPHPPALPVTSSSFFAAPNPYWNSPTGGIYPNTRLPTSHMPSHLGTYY
Summary of the method: as §1

[4] = molecular target: ELF1 (Homo sapiens, UniProt P32519 1-619); details: protein: recombinant; tags: N-terminal GST; dsDNA, one strand shown
Summary of the method: as §1

[5] = molecular target: T4, EHF (Homo sapiens, UniProt Q9NZC4 1-300); details: protein: recombinant; tags: N-terminal GST; dsDNA, one strand shown
T4 sequence: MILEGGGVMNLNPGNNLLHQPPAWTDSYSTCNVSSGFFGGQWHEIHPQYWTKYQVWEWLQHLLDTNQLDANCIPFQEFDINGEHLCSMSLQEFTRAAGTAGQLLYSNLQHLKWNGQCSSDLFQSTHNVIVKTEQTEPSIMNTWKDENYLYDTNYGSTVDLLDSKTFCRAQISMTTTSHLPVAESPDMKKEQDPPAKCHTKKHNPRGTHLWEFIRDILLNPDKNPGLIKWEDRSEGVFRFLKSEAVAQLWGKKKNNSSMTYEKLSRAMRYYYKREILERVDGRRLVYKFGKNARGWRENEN
Summary of the method: as §1

[6] = molecular target: SPI1 (Homo sapiens, UniProt P17947 1-270); details: protein: recombinant; tags: N-terminal GST; dsDNA, one strand shown
Summary of the method: as §1

[7] = molecular target: SPIB (Homo sapiens, UniProt Q01892 1-262); details: protein: recombinant; tags: N-terminal GST; dsDNA, one strand shown
Summary of the method: as §1

[8] = molecular target: T5, FEV (Homo sapiens, UniProt Q99581 1-238); details: protein: recombinant; tags: N-terminal GST; dsDNA, one strand shown
T5 sequence: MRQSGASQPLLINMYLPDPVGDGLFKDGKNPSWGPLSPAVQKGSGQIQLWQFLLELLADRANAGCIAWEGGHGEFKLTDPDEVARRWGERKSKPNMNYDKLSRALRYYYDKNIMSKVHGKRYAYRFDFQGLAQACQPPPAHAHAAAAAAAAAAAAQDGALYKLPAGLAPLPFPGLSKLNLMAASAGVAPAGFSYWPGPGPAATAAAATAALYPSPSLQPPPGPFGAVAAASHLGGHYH
Summary of the method: as §1

[9] = molecular target: ETV5 (Homo sapiens, UniProt P41161 1-510); details: protein: recombinant; tags: N-terminal GST; dsDNA, one strand shown
Summary of the method: as §1

[10] = molecular target: HSF1 (Homo sapiens, UniProt Q00613 1-529); details: protein: recombinant; tags: N-terminal GST; chain copies: 3; dsDNA, one strand shown
Summary of the method: as §1

[11] = molecular target: T6, SPIC (Homo sapiens, UniProt Q8N5J4 1-248); details: protein: recombinant; tags: N-terminal GST; dsDNA, one strand shown
T6 sequence: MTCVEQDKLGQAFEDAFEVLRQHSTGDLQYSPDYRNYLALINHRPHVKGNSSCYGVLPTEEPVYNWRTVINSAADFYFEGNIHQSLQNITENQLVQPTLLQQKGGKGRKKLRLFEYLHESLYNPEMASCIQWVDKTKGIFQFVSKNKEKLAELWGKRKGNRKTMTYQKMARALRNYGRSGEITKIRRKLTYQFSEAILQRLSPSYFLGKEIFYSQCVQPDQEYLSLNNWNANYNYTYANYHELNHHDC
Summary of the method: as §1

[12] = molecular target: ELF4 (Homo sapiens, UniProt Q99607 1-663); details: protein: recombinant; tags: N-terminal GST; dsDNA, one strand shown
Summary of the method: as §1

[13] = molecular target: T7, ELK4 (Homo sapiens, UniProt P28324-2 1-405); details: protein: recombinant; tags: N-terminal GST; dsDNA, one strand shown
T7 sequence: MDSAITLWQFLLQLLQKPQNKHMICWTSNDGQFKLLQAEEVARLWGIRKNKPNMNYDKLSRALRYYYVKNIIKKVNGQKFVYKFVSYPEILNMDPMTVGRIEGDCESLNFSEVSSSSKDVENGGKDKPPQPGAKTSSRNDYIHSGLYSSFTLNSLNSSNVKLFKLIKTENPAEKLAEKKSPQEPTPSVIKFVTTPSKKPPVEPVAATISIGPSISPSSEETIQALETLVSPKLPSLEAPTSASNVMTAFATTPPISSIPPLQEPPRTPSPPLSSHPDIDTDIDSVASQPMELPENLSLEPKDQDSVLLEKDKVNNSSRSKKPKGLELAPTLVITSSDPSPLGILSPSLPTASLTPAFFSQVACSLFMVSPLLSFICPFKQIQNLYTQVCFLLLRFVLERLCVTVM
Summary of the method: as §1

[14] = molecular target: T8, ETV2 (Homo sapiens, UniProt O00321 1-342); details: protein: recombinant; tags: N-terminal GST; dsDNA, one strand shown
T8 sequence: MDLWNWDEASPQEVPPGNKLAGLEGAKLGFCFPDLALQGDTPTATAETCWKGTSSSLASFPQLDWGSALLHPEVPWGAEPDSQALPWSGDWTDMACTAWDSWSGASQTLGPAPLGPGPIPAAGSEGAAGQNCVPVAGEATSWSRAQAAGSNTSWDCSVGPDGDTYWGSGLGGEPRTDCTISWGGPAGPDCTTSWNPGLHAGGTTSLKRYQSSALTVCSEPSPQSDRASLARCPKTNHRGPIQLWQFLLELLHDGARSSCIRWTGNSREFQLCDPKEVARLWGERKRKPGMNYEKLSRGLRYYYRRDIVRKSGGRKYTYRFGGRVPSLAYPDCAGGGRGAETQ
Summary of the method: as §1

[15] = molecular target: T9, ELF3 (Homo sapiens, UniProt P78545 1-371); details: protein: recombinant; tags: N-terminal GST; dsDNA, one strand shown
T9 sequence: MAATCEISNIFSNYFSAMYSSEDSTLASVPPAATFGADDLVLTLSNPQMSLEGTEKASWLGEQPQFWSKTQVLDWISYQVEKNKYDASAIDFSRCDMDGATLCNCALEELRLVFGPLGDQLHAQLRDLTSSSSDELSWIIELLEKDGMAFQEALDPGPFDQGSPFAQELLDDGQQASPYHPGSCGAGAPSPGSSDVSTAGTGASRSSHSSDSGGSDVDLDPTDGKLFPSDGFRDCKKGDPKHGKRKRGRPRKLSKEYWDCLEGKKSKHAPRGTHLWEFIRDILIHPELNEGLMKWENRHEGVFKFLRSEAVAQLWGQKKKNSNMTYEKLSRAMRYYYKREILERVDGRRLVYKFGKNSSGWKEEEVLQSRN
Summary of the method: as §1

[16] = molecular target: ETV1 (Homo sapiens, UniProt P50549 1-477); details: protein: recombinant; tags: N-terminal GST; dsDNA, one strand shown
Summary of the method: as §1

Sequence of ELF4 (Q99607 whole entry): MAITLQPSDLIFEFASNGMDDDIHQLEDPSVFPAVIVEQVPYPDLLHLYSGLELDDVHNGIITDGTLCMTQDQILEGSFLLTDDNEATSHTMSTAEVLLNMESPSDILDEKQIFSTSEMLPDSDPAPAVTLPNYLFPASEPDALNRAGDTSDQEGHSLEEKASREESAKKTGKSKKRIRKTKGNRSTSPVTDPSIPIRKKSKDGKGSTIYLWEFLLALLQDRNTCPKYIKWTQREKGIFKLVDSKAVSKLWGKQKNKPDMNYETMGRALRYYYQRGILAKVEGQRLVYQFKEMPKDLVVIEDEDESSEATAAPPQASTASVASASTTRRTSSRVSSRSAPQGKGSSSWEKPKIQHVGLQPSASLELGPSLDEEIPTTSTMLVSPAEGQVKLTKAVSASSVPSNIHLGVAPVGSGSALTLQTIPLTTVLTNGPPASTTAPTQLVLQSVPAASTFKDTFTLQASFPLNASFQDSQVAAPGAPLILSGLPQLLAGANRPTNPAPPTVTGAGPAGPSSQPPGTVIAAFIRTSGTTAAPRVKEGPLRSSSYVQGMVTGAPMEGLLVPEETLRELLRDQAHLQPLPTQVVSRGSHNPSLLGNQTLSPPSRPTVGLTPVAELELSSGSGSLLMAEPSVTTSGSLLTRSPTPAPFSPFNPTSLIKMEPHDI
Sequence of HSF1 (Q00613 whole entry): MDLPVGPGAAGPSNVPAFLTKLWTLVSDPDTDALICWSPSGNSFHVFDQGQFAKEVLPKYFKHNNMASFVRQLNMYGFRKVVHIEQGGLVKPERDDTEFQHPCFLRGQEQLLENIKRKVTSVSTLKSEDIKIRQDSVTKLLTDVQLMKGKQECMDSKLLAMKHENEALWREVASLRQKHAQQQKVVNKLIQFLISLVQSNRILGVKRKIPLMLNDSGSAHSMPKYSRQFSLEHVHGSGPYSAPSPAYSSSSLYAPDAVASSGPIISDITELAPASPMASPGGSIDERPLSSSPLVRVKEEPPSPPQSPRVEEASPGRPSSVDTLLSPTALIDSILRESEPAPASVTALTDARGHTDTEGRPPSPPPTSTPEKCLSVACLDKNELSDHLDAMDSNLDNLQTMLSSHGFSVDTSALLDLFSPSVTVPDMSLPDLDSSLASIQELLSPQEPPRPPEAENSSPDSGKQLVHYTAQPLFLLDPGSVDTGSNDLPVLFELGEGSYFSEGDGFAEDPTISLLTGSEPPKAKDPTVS
Sequence of SPIB (Q01892 whole entry): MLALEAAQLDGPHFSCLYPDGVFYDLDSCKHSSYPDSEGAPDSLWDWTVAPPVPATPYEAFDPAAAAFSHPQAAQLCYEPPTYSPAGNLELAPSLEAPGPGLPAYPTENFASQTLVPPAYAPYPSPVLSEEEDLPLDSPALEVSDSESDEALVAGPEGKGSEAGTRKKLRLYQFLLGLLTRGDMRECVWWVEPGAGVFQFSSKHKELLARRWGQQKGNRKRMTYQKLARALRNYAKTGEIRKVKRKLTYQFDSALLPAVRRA
Sequence of ETV5 (P41161 whole entry): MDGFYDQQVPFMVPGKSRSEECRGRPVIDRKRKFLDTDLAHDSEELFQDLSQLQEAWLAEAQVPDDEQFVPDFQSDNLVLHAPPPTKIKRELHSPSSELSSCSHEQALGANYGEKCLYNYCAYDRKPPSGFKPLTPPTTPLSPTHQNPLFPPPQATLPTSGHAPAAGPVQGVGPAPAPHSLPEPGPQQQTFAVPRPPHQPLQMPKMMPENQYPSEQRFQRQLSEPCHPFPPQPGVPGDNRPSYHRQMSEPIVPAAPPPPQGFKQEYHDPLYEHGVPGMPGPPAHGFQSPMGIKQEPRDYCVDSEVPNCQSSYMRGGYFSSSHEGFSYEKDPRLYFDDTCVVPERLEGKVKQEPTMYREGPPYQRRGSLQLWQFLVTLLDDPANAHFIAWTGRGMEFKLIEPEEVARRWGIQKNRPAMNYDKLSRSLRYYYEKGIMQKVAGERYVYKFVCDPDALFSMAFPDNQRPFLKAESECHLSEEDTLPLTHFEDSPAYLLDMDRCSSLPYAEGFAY
Sequence of ETV1 (P50549 whole entry): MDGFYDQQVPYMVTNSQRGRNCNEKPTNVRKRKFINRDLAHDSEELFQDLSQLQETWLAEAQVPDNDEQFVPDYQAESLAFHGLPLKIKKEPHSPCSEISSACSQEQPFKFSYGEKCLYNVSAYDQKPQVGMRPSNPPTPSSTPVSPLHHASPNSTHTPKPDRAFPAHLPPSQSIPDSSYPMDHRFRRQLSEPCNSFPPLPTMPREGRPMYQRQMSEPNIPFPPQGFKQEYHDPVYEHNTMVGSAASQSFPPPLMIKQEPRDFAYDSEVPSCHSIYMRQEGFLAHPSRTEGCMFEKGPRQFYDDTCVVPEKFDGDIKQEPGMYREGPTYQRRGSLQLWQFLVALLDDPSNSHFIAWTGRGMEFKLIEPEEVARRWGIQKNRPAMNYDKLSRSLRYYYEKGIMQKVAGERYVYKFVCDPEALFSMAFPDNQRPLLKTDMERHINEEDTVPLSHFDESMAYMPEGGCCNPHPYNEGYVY
Sequence of ELF1 (P32519 whole entry): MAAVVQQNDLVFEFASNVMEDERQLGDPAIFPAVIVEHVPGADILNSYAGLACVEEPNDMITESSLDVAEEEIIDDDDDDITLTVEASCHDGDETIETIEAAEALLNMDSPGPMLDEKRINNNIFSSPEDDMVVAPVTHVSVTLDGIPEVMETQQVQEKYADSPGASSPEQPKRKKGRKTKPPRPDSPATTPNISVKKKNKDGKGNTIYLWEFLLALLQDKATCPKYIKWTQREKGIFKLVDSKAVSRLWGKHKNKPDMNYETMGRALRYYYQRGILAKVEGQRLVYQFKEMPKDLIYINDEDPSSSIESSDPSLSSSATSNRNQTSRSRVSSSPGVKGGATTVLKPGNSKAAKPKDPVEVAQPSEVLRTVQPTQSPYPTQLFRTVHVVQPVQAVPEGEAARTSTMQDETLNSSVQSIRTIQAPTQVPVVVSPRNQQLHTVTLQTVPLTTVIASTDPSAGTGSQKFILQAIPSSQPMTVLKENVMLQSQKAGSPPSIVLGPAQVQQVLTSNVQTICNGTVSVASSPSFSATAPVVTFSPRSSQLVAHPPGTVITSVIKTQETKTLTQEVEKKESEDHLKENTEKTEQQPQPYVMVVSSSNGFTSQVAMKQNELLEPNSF

## GAAAAC
[1]
  binding signal: 1.04 fold enrichment (6-mer frequency, TF over GST control)
[2]
  binding signal: 1.05 fold enrichment (6-mer frequency, TF over GST control)
[3]
  binding signal: 1.09 fold enrichment (6-mer frequency, TF over GST control)
[4]
  binding signal: 1.06 fold enrichment (6-mer frequency, TF over GST control)
[5]
  binding signal: 1.09 fold enrichment (6-mer frequency, TF over GST control)
[6]
  binding signal: 1.07 fold enrichment (6-mer frequency, TF over GST control)
[7]
  binding signal: 1 fold enrichment (6-mer frequency, TF over GST control)
[8]
  binding signal: 1.08 fold enrichment (6-mer frequency, TF over GST control)
[9]
  binding signal: 1.13 fold enrichment (6-mer frequency, TF over GST control)
[10]
  binding signal: 1.08 fold enrichment (6-mer frequency, TF over GST control)
[11]
  binding signal: 1.21 fold enrichment (6-mer frequency, TF over GST control)
[12]
  binding signal: 1.12 fold enrichment (6-mer frequency, TF over GST control)
[13]
  binding signal: 1.16 fold enrichment (6-mer frequency, TF over GST control)
[14]
  binding signal: 1.04 fold enrichment (6-mer frequency, TF over GST control)
[15]
  binding signal: 1.08 fold enrichment (6-mer frequency, TF over GST control)
[16]
  binding signal: 1.13 fold enrichment (6-mer frequency, TF over GST control)
